Source: PubChem BioAssay (EPA / NIEHS)
Records with an inconclusive call do not appear. Some structures have more than one record in an assay (separate samples or runs), and their calls can disagree. Active and inactive are the calls of the source. How the source made its calls, unless noted: active means hit-call score of the fitted dose curve at least 0.9, where 1 is the maximum; inactive means score below 0.9.

Tests used:
[1] = ATG_TAL_CIS: Attagene CIS-FACTORIAL HepG2 Assay for human TAL Basal Promoter (AID 2282966); conditions: HepG2 Attagene cis-factorial TAL promoter reporter; actives raise or lower the signal;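 further: background control endpoint measuring basal TAL promoter reporter mRNA not a specific factor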
How it was run: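 Fluorescence of labelled reporter cDNA fragments, resolved by capillary electrophoresis, gave the readout. Human HepG2 liver cells carried transiently transfected cis-element reporter units and were treated for 24 hours; activity was fitted bidirectionally against DMSO.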

[2] = ATG_TGFb_CIS: Attagene CIS-FACTORIAL HepG2 Assay for human Transforming Growth Factor (TGF) (AID 2282967); conditions: HepG2 Attagene CIS TGFb reporter, mRNA transcription; actives raise or lower the signal
How it was run: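 HepG2 cells transiently transfected with cis-promoter-driven multiple reporter units measure endogenous TF activity; reporter mRNA quantified at 24 h by RT-PCR, FAM labeling, HpaI digestion and capillary electrophoresis. Bidirectional fit vs DMSO.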

[3] = biological target: Estrogen receptor (Homo sapiens) (UniProt P03372); experiment: ATG_ERa_TRANS: Attagene TRANS-FACTORIAL HepG2 Assay for human Estrogen Receptor alpha (ERa) (AID 2282970; active means hit-call score of the fitted dose curve at least 0.9, where 1 is the maximum); conditions: HepG2 Attagene TRANS ERa GAL4 reporter, mRNA
Chain of Estrogen receptor (Homo sapiens) (P03372 whole entry, looked up, the tested form may be a part): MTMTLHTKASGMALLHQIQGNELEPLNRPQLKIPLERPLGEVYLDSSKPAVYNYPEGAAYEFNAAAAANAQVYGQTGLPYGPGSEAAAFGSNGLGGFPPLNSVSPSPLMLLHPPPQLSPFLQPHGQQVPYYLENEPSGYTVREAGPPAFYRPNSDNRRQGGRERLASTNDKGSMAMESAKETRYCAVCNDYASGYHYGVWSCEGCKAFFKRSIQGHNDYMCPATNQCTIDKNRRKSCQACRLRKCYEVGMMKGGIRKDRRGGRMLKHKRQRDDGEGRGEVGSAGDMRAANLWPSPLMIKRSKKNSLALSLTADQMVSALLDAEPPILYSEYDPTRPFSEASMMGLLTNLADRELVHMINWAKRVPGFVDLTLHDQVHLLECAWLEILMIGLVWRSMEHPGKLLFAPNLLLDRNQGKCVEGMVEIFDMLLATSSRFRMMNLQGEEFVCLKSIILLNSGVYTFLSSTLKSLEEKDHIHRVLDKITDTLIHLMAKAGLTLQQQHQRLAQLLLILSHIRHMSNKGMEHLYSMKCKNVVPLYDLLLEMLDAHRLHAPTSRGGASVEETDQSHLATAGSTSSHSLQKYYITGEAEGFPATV
How it was run: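 Human liver HepG2, transient transfection of multiple GAL4-UAS reporter units; TRANS format (exogenous NR-Gal4 chimera). 24 h dosing. Readout: reporter mRNA, RT-PCR, 6-FAM primer extension, HpaI digest, capillary electrophoresis. Positive direction vs DMSO.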

[4] = biological target: X-box-binding protein 1 (Homo sapiens) (UniProt P17861); experiment: ATG_Xbp1_CIS: Attagene CIS-FACTORIAL HepG2 Assay for human X-box Binding Protein 1 (XBP1) (AID 2282972); conditions: HepG2 XBP1 cis-element reporter, Attagene multiplex; actives raise or lower the signal
How it was run: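 HepG2 cells transiently transfected with cis-regulated multiple reporter transcription units; endogenous transcription factor activity measured 24 hours after chemical dosing. Reporter mRNA quantified by RT-PCR, 6-FAM primer extension, HpaI digestion and capillary electrophoresis; bidirectional fitting versus DMSO.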

[5] = ATG_M_19_TRANS: Attagene TRANS-FACTORIAL HepG2 Assay for M19 Transcription Factor (Internal Marker) (AID 2282974; active means hit-call score of the fitted dose curve at least 0.9, where 1 is the maximum); conditions: HepG2 Attagene TRANS-FACTORIAL M19 internal marker reporter
How it was run: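 HepG2 cells transiently transfected with multiple GAL4-UAS reporter transcription units were exposed to chemicals for 24 h. Reporter mRNA was read by RT-PCR, 6-FAM primer extension, HpaI digestion and capillary electrophoresis; gain of signal fitted relative to DMSO.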

[6] = biological target: Oxysterols receptor LXR-beta (Homo sapiens) (UniProt P55055); experiment: ATG_LXRb_TRANS: Attagene TRANS-FACTORIAL HepG2 Assay for human Liver X Receptor beta (LXRb) (AID 2282981; active means hit-call score of the fitted dose curve at least 0.9, where 1 is the maximum); conditions: HepG2 Attagene TRANS GAL4-LXRb reporter, mRNA
Chain of Oxysterols receptor LXR-beta (Homo sapiens) (P55055 whole entry, looked up, the tested form may be a part): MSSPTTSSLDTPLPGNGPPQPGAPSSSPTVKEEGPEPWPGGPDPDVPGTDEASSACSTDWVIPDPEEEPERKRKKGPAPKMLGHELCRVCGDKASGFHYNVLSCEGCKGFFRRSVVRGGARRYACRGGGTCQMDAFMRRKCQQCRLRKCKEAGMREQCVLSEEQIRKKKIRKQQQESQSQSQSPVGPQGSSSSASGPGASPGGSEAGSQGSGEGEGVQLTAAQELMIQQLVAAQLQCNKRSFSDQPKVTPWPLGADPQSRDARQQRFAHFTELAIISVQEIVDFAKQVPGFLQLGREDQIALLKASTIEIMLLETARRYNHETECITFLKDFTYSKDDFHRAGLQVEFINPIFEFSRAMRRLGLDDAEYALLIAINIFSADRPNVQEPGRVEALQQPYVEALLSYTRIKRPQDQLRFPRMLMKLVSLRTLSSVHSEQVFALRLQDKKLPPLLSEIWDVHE
How it was run: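 HepG2 cells transiently transfected with multiple reporter transcription units carrying chimeric NR-Gal4 proteins acting on GAL4-UAS reporters; compound exposure 24 h. Reporter mRNA quantified by RT-PCR, 6-FAM labelling, HpaI digestion and capillary electrophoresis; gain of signal versus DMSO.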

[7] = biological target: Hepatocyte nuclear factor 4-alpha (Homo sapiens) (UniProt P41235); experiment: ATG_HNF4a_TRANS: Attagene TRANS-FACTORIAL HepG2 Assay for human Hepatocyte Nuclear Factor 4 alpha (HNF4a) (AID 2282982; active means hit-call score of the fitted dose curve at least 0.9, where 1 is the maximum); conditions: HepG2 HNF4a transactivation reporter, mRNA readout
Chain of Hepatocyte nuclear factor 4-alpha (Homo sapiens) (P41235 whole entry, looked up, the tested form may be a part): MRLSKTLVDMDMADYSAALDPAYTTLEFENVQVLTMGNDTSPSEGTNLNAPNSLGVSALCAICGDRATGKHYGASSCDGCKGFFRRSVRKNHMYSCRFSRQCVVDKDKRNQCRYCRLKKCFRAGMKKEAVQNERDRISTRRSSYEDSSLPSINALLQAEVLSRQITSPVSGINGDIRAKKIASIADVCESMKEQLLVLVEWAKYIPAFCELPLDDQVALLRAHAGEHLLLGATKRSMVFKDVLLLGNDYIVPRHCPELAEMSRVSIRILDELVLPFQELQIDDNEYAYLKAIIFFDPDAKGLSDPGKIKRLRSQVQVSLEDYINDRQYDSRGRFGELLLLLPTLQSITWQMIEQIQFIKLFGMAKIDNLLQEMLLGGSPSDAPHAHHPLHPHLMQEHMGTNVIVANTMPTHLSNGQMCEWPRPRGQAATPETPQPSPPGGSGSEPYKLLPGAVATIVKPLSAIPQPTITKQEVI
How it was run: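 HepG2 cells transiently transfected with multiplexed GAL4-UAS reporter units responsive to chimeric NR-GAL4 proteins; compound exposure 24 h. Reporter mRNA quantified by RT-PCR, 6-FAM labelling, HpaI digestion and capillary electrophoresis; gain of signal versus DMSO baseline.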

[8] = ATG_M_06_TRANS: Attagene TRANS-FACTORIAL HepG2 Assay for M06 Transcription Factor (Internal Marker) (AID 2282983; active means hit-call score of the fitted dose curve at least 0.9, where 1 is the maximum;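 further: reporter transcript level by RT-PCR then capillary electrophoresis fluorescence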); conditions: HepG2 Attagene TRANS M06 internal marker reporter
How it was run: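 Transfect HepG2 with MRTUs → dose compounds 24 h → isolate RNA, oligo(dT) RT → PCR with reporter primers → 6-FAM primer extension → HpaI digest → CE fragment analysis. Positive direction vs DMSO.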

[9] = ATG_M_32_TRANS: Attagene TRANS-FACTORIAL HepG2 Assay for M32 Transcription Factor (Internal Marker) (AID 2282984; active means hit-call score of the fitted dose curve at least 0.9, where 1 is the maximum;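 further: transcript level of a background control reporter unit measured by RT-PCR and capillary electrophoresis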); conditions: HepG2 Attagene TRANS M32 internal marker reporter
How it was run: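 HepG2 cells transiently transfected with multiple GAL4-UAS reporter transcription units, dosed for 24 hours; reporter mRNA quantified by RT-PCR, 6-FAM primer extension, HpaI digestion and capillary electrophoresis. Gain-of-signal fitted versus DMSO baseline; internal background-control marker.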

[10] = biological target: Transcriptional activator Myb (Homo sapiens) (UniProt P10242); experiment: ATG_Myb_CIS: Attagene CIS-FACTORIAL HepG2 Assay for human Myeloblastosis (Myb) Proto-Oncogene Transcription Factor (AID 2282986); conditions: HepG2 Attagene CIS-FACTORIAL Myb reporter transcription; actives raise or lower the signal
Chain of Transcriptional activator Myb (Homo sapiens) (P10242 whole entry, looked up): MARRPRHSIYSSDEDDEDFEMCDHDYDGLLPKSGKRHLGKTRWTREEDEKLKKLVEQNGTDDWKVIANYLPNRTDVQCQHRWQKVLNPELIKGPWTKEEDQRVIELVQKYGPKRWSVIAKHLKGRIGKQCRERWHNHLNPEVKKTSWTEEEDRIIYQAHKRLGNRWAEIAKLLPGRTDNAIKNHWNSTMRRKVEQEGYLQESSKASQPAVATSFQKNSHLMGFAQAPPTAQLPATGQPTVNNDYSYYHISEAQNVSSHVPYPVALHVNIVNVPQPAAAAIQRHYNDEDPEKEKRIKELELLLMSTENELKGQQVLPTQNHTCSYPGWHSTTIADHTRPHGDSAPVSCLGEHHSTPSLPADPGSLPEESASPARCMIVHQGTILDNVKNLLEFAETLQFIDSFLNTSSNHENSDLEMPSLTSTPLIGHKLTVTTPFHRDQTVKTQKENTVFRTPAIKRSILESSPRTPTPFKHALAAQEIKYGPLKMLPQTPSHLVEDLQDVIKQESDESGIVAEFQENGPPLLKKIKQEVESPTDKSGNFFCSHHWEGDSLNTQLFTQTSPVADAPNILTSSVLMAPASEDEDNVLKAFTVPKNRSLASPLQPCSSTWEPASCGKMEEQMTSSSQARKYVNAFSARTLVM
How it was run: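 HepG2 cells were transiently transfected with cis-regulated multiple reporter transcription units reflecting endogenous Myb activity, then exposed to compound for 24 hours. Reporter mRNA was measured by RT-PCR with capillary electrophoresis; bidirectional fitting versus DMSO baseline.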

[11] = biological target: Nuclear respiratory factor 1 (Homo sapiens) (UniProt Q16656); experiment: ATG_NRF1_CIS: Attagene CIS-FACTORIAL HepG2 Assay for human Nuclear Respiratory Factor 1 (NRF1) Orphan Gene (AID 2282987); conditions: HepG2 NRF1 cis-element reporter, Attagene multiplex; actives raise or lower the signal
Chain of Nuclear respiratory factor 1 (Homo sapiens) (Q16656 whole entry, looked up): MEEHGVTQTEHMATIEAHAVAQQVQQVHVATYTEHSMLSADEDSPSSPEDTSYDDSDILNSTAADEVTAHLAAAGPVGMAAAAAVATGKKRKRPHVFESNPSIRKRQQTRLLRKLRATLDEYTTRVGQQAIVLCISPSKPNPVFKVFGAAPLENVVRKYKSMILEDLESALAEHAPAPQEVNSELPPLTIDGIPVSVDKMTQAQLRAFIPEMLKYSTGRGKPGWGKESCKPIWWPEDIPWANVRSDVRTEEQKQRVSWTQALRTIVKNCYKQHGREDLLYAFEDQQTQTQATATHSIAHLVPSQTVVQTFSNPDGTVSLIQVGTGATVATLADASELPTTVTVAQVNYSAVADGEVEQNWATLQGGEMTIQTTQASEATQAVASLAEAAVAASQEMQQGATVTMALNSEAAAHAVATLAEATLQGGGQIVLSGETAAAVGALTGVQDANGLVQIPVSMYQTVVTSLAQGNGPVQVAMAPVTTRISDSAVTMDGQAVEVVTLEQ
How it was run: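 HepG2 cells transiently transfected with multiple reporter transcription units under cis-regulatory promoter control, so endogenous transcription-factor activity is read. After 24 h compound exposure, reporter mRNA quantified by RT-PCR, fluorescent labelling, HpaI digestion and capillary electrophoresis; bidirectional fitting versus DMSO.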

[12] = ATG_NFI_CIS: Attagene CIS-FACTORIAL HepG2 Assay for human Nuclear Factor I (NFI) (AID 2282989); conditions: HepG2 cis-regulatory reporter, NFI response element transcription; actives raise or lower the signal
How it was run: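 Endogenous TF activity in HepG2 cells transiently transfected with cis-element-driven multiplexed reporter units, read 24 h after dosing. Reporter mRNA quantified by RT-PCR, 6-FAM labelling, HpaI digestion and capillary electrophoresis; bidirectional fit versus DMSO.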

[13] = ATG_VDRE_CIS: Attagene CIS-FACTORIAL HepG2 Assay for human Vitamin D Receptor Element (VDRE) (AID 2282968); conditions: HepG2 VDRE cis-reporter transcription, actives raise or lower the signal
How it was run: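 HepG2 cells transiently transfected with cis-element reporter units, dosed 24 h; reporter mRNA measured by RT-PCR, 6-FAM labeling, HpaI digestion and capillary electrophoresis. Activity fitted bidirectionally against DMSO baseline.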

[14] = ATG_GAL4_TRANS: Attagene TRANS-FACTORIAL HepG2 Assay for GAL4 (Internal Marker) (AID 2282976; active means hit-call score of the fitted dose curve at least 0.9, where 1 is the maximum); conditions: HepG2 Attagene TRANS GAL4 internal marker reporter
How it was run: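 First, HepG2 cells were transfected with reporter units under GAL4-UAS control. Next, they were treated with chemical for 24 h. Finally, RNA was reverse-transcribed, PCR-amplified, FAM-labelled and resolved by capillary electrophoresis, with induction scored against DMSO.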

[15] = biological target: Glucocorticoid receptor (Homo sapiens) (UniProt P04150); experiment: ATG_GR_TRANS: Attagene TRANS-FACTORIAL HepG2 Assay for human Glucocorticoid Receptor (GR) (AID 2282978; active means hit-call score of the fitted dose curve at least 0.9, where 1 is the maximum;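 further: activators score as hits since higher reporter transcript over DMSO is fitted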); conditions: HepG2 Attagene TRANS GR reporter, mRNA transcription
Chain of Glucocorticoid receptor (Homo sapiens) (P04150 whole entry, looked up, the tested form may be a part): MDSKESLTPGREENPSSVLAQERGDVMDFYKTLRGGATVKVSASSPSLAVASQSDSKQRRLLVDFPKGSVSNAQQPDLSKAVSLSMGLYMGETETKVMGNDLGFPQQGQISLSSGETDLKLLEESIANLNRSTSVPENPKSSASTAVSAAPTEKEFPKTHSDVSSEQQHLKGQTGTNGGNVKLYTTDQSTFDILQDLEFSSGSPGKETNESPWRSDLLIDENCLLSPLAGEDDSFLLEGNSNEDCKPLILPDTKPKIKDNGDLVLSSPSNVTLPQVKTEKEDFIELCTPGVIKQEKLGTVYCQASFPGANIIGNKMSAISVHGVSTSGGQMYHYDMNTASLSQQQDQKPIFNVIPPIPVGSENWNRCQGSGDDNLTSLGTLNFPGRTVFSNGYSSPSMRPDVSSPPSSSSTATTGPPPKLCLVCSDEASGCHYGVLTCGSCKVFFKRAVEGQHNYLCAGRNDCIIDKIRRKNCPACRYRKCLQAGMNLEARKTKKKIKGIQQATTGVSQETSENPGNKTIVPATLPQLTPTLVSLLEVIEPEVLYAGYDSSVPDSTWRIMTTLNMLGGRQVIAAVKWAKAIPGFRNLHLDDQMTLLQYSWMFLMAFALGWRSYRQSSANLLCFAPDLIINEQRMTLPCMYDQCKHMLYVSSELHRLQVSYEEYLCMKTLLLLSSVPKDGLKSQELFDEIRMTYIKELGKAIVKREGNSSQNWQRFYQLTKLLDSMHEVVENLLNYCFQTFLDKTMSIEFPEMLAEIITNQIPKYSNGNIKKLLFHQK
How it was run: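 HepG2 cells transiently transfected with multiplexed reporter units in which chimeric NR-GAL4 proteins drive GAL4-UAS reporters; 24 h compound exposure. Reporter mRNA measured by RT-PCR, 6-FAM labelling, HpaI digestion and capillary electrophoresis; gain-of-signal fitted versus DMSO.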

[16] = biological target: Bile acid receptor (Homo sapiens) (UniProt Q96RI1); experiment: ATG_FXR_TRANS: Attagene TRANS-FACTORIAL HepG2 Assay for Farnesoid X Receptor (FXR) (AID 2282979; active means hit-call score of the fitted dose curve at least 0.9, where 1 is the maximum;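 further: hits raise reporter mRNA above DMSO so AC50 marks FXR activation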); conditions: HepG2 Attagene TRANS FXR-GAL4 reporter transcription
Chain of Bile acid receptor (Homo sapiens) (Q96RI1 whole entry, looked up, the tested form may be a part): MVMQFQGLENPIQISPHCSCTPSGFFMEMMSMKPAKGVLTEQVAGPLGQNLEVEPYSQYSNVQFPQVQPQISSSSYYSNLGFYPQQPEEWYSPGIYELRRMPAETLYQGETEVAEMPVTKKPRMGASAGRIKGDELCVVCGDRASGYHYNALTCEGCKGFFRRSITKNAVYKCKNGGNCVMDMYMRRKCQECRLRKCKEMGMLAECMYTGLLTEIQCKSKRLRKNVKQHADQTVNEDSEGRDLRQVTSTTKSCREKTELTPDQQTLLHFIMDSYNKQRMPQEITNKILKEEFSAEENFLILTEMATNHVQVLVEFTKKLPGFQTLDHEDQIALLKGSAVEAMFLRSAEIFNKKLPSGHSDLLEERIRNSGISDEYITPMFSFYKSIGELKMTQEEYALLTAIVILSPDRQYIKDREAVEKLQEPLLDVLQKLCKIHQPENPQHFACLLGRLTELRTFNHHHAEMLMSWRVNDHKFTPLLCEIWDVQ
How it was run: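 Transient transfection of HepG2 with multiplexed GAL4-UAS reporter units; exogenous FXR-GAL4 chimera. Dose 24 h → TriZol RNA → oligo(dT) RT → PCR, 6-FAM primer extension, HpaI cut → CE. Gain vs DMSO.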

[17] = biological target: Oxysterols receptor LXR-alpha (Homo sapiens) (UniProt Q13133); experiment: ATG_LXRa_TRANS: Attagene TRANS-FACTORIAL HepG2 Assay for human Liver X Receptor alpha (LXRa) (AID 2282980; active means hit-call score of the fitted dose curve at least 0.9, where 1 is the maximum); conditions: HepG2 Attagene TRANS reporter, LXRa transactivation
Chain of Oxysterols receptor LXR-alpha (Homo sapiens) (Q13133 whole entry, looked up, the tested form may be a part): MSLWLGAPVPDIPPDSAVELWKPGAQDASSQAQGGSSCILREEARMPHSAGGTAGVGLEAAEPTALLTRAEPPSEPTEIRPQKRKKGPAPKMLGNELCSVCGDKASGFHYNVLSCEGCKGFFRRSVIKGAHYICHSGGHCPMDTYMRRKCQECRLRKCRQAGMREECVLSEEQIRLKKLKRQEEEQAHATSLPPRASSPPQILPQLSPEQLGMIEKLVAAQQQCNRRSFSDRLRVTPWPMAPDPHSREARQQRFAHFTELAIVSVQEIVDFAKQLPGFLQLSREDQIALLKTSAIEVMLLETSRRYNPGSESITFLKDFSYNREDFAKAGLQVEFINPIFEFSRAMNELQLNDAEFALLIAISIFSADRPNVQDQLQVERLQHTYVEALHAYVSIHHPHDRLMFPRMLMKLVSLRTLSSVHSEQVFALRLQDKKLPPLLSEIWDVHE
How it was run: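 Transfect HepG2 with GAL4-UAS multiplex reporter constructs (TRANS format, chimeric receptor-GAL4); treat 24 h; extract RNA, reverse-transcribe, PCR-amplify, FAM-label, HpaI-digest; resolve fragments by capillary electrophoresis. Upward response vs DMSO.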

[18] = biological target: Steroid hormone receptor ERR1 (Homo sapiens) (UniProt P11474); experiment: ATG_ERRa_TRANS: Attagene TRANS-FACTORIAL HepG2 Assay for human Estrogen-Related Receptor alpha (ERRa) (AID 2282971; active means hit-call score of the fitted dose curve at least 0.9, where 1 is the maximum); conditions: HepG2 Attagene TRANS reporter, ERRa transactivation
Chain of Steroid hormone receptor ERR1 (Homo sapiens) (P11474 whole entry, looked up, the tested form may be a part): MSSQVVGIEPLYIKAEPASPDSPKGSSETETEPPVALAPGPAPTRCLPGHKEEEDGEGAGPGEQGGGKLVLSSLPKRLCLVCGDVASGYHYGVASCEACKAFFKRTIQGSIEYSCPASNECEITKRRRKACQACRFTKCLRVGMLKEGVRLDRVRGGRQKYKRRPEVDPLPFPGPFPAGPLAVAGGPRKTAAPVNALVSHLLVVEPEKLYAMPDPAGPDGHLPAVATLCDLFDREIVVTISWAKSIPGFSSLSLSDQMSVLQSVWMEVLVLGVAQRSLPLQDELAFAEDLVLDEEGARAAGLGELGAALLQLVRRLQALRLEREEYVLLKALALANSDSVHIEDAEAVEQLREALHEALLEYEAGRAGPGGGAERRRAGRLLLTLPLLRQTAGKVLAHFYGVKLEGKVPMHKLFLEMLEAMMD
How it was run: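 Reporter transcript induction was quantified by RT-PCR and capillary electrophoresis of FAM-labelled, HpaI-cut products after 24 h treatment of HepG2 cells carrying transiently transfected GAL4-UAS reporter units and an exogenous ERRa-Gal4 fusion; activity scored as increase over DMSO.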

Measured: AC50

CCCCCCCCC(=O)O
not listed: [13] | [14] | [15] | [16] | [17] | [18]
inactive: all other assays above

O=C1OC2(c3ccccc31)c1cc(Br)c(O)c(Br)c1Oc1c2cc(Br)c(O)c1Br
inactive: [1] | [2] | [13] | [3] | [4] | [5] | [14] | [15] | [16] | [17] | [6] | [7] | [8] | [9] | [10] | [11] | [12]
active: [13] 56.4 µM | [4] 66.7 µM

CCCCCCCC(=O)O
not listed: [5] | [9] | [16] | [17] | [18]
inactive: all other assays above

CCOC(=O)CC(O)(CC(=O)OCC)C(=O)OCC
not listed: [5] | [6] | [16] | [18]
inactive: all other assays above

COc1ccc([N+](=O)[O-])cc1N
not listed: [5] | [6] | [8] | [9] | [16] | [17] | [18]
inactive: all other assays above

FC(F)(I)C(F)(F)C(F)(F)C(F)(F)C(F)(F)C(F)(F)I
inactive: [1] | [2] | [13] | [4] | [17] | [6] | [10] | [11] | [12]
active: [3] 0.00593 µM

NC(=O)N(O)[C@@H]1C=C[C@H](Oc2cccc(Oc3ccc(F)cc3)c2)C1
active: [13] 26 µM | [3] 11.2 µM
not listed: [5] | [8] | [14] | [17] | [18]
inactive: all other assays above

O=C(O)c1ccccc1C(c1ccc(O)cc1)c1ccc(O)cc1
not listed: [3] | [5] | [13] | [16]
inactive: all other assays above

Cc1ccc(S(=O)(=O)O)c(C)c1
not listed: [5] | [8] | [16]
inactive: all other assays above
